Screening results from PubChem BioAssay.
SW480 rerep: DNA re-replication induction in SW480 cells. SW480 DNA re-replication, Hoechst DNA content imaging, 48 h. Potency, µM (titrated, usually from 46.1 µM), without a hit: at the top dose re-replication activation, hits mostly activators. 340,000 tested, 1.8% active. AID 624297; further: % of control where 0% means no effect; nearly all actives have a fitted effect of over 55% in size
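Treated cells incubate 48 hr (37 C, 5% CO2), are stained 40 min with Hoechst, and nuclear fluorescence is enumerated; a rise in nuclei with high DNA signal marks re-replication.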
Mito fusion yeast: inhibitors of mitochondrial division or activators of mitochondrial fusion; S. cerevisiae fusion-defective mutant growth rescue, CellTiterGlo 48 h; Potency, µM (titrated, usually from 46.1 µM), without a hit: at the highest dose growth rescue (activation), usual class: activators; 320,000 tested, 0.23% active; AID 485298; further: % of control where 0% means no effect; nearly all actives have a fitted effect of over 45% in size
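Compounds are tested for their ability to restore growth of mitochondrial fusion-defective yeast strains at non-permissive 37C in YPEG medium over 48 hours. Viability is quantified by luciferase luminescence.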
MCF10A rerep: inducers of DNA re-replication in MCF 10A breast cells | MCF 10A DNA re-replication, Hoechst nuclear intensity, 48 h | Potency, µM (doses to about 46.1 µM), without a hit: top-dose activity, positive = re-replication, actives largely listed as activators | 350,000 tested, 2.9% active | AID 624296; further: % of control where 0% means no effect; nearly all actives have a fitted effect of over 50% in size
Integrin act MD: activators of alpha7 integrin expression for muscular dystrophy; alpha7betagal myoblasts, beta-gal FDG fluorescence, 48 h; Potency, µM (highest dose often 38.3 µM), for inactives: at the highest dose activation, usual class: activators; 350,000 tested, 0.064% active; AID 624291;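 further: 100% = response of the positive control SU9516; nearly all actives have a fitted effect of over 60% in size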
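Alpha7betagal+/- myoblasts (passage 13) were plated 16-24 hr, then exposed to compounds (1:260 dilution of DMSO stock) for 48 hours at 37C. After MPER lysis, β-galactosidase reporter activity was read as FDG fluorescence (ex 480/em 540) after 30 minutes.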
AT treatment: potential ataxia-telangiectasia treatment. F2112 A-T fibroblasts, KAP-1 phosphorylation AlphaLISA; neocarzinostatin DNA damage 30 min before lysis. 320,000 tested, 0.19% active. Potency, µM (highest dose often 57.5 µM), for the others: at the top dose activation, usual class: activators; further: % of control where 0% means no effect; nearly all actives have a fitted effect of over 45% in size
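ATM-like activity read as KAP-1 phosphorylation via AlphaLISA donor/acceptor antibody pairs after lysis and 6 hr at 25C. Cells were ATM-null patient fibroblasts (F2112, hTERT), dosed 60 min, then exposed to the DSB inducer NCS for 30 min.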
Numbers without * were called inactive; ? = inconclusive; / = no result given; [ ] = dose if it differs, or a comment. Only some compounds are listed: those with a hit (about 4.2% of all), similar ones and a draw of the others. The call rests on the fitted dose curve; in most records, active means well fitted activation curve with a large enough effect; inconclusive means small, poorly fitted or top-dose-only effect; inactive means no such curve, though single readings can be large or run the other way. Potency means the concentration at half of the fitted maximal effect.

SMILES	SW480 rerep	Mito fusion yeast	MCF10A rerep	Integrin act MD	AT treatment
C/C(=N\NC(=O)CNC(=O)c1cccs1)c1ccc(Cl)c(Cl)c1	3.7µM*	-2%	?	28%	-4%
Cc1oc(=O)c(NC(=O)c2ccccc2)cc1C(=O)c1ccccc1	21µM*	-4%	23µM*	-65%	2%
Cc1ccc(C(=O)CCS(=O)(=O)c2ccc(F)cc2)cc1	?	-1%	?	-40%	-2%
CC1Cc2ccccc2N1C(=O)CSc1nc(-c2ccccc2)cs1 (stereo not drawn)	-4%	16%	0%	2%	2%
OC(Cc1cccnc1)c1ccccc1 (stereo not drawn)	1%	/	1%	9%	/
COc1ccc2c(c1)C(=O)N1[C@H]3c4cc(Cl)ccc4OC[C@@H]3[C@H](c3ccccc3)[C@]1(C)C(=O)N2	9.2µM*	/	?	-16%	2%
Cc1oc(-c2ccc(Cl)cc2)nc1CN1CCC(C(=O)NCCCN2CCCC(C)C2)CC1 (stereo not drawn)	?	7%	2%	-33%	-3%
CO/N=C(\C(=O)N[C@@H]1C(=O)N2C(C(=O)[O-])=C(C[n+]3cccc4c3CCC4)CS[C@H]12)c1csc(N)n1	0%	/	15%	/	/
COc1cc(NC(=O)CCCC(=O)OCC(F)(F)C(F)F)nc(OC)n1	?	-2%	23µM*	0%	20%
CCN1CCc2c(sc(NC(=O)c3ccc(S(=O)(=O)N4CCOCC4)cc3)c2C(=O)OC)C1	?	-1%	15µM*	-37%	-5%
Clc1ccc(C2=Nn3c(nnc3-c3n[nH]c4c3CCC4)SC2)cc1	6.5µM*	13%	?	-9%	13%
COc1ccc(C2N(S(=O)(=O)c3ccc(C)cc3)CCN2S(=O)(=O)c2ccc(C)cc2)cc1	-16%	2%	7%	-19%	1%
O=C(NCc1cccnc1)/C(=C/c1ccc(-c2cccc(Cl)c2)o1)S(=O)(=O)c1ccccc1	4%	-12%	?	-28%	15%
CCc1nnc(NC(=O)CCc2c[nH]c3ccccc23)s1	2%	-1%	-8%	-15%	4%
O=C(N/N=C/c1cn[nH]c1-c1ccc(F)cc1)c1ccncc1	-5%	-2%	2%	14µM*	-3%
CC1=C(C(=O)OCc2ccccc2)C(/C=C/c2ccccc2)NC(=S)N1 (stereo not drawn)	10%	16µM*	23µM*	-16%	4%
O=C(Cn1nc(-c2ccccc2F)ccc1=O)Nc1ccc(S(=O)(=O)N2CCCCCC2)cc1	15µM*	15%	22%	2%	-2%
NS(=O)(=O)c1ccc(-c2ccc(C=C3C(=O)c4ccccc4C3=O)o2)cc1	-6%	1%	1%	1%	-6%
Cc1ccc(C)c(OCCCN2CCc3ccccc3C2)c1	-1%	-7%	27%	0%	41%
O=C(COc1ccc2c3c(c(=O)oc2c1)CCC3)NCC(O)c1ccccc1 (stereo not drawn)	-19%	-13%	-3%	10%	1%
O=C(NCC(c1cccs1)N1CCOCC1)c1cc(S(=O)(=O)N2CCOCC2)ccc1F (stereo not drawn)	3.3µM*	20%	22%	-1%	5%
C=CCOc1ccc2cccc(/C=N/NC(=O)c3cc4cc([N+](=O)[O-])ccc4s3)c2c1	21µM*	3%	?	10%	-7%
O=C1CC(Sc2nnc(-c3ccccc3)o2)C(=O)N1c1ccccc1 (stereo not drawn)	7.3µM*	3%	5.8µM*	-64%	-6%
CCCCCCC(O)C/C=C/CCCCCCCC(=O)O (stereo not drawn)	-1%	/	?	/	/
O=C(COc1ccc(Oc2ccccc2)cc1)NCc1cn2ccccc2n1	?	5%	15µM*	-29%	8%
O=[N+]([O-])c1ccccc1N/N=C\c1ccccc1F	21µM*	-4%	5%	17%	-12%
CCn1nc(NC(=O)COC)c2cc3cccc(C)c3nc21	?	27%	0%	-5%	?
O=C(Cc1csc(N2CCOCC2)n1)N/N=C/c1ccccc1C(=O)O	-22%	0%	-2%	?	-1%
CC(=O)Nc1ccc(S(=O)(=O)N(C)CC(=O)N/N=C/c2ccc(C(=O)O)cc2)cc1	-10%	-2%	5%	16%	5%
